The text below walks through data of PubChem BioAssay (NCI).

Common to all, as to assay: NCI-60 one-dose screen, 48 h (100 = growth as untreated, 0 = no growth, -100 = all killed)
Conditions in all cases: 10 µM unless noted

Test [1] relates to DU-145 prostate.
Test [2] deals with K-562 leukemia.
Test [3] has as its system MALME-3M melanoma.
Test [4] deals with MDA-MB-231 breast.
Test [5] has as its system RXF 393 renal.
Test [6] concerns SF-268 CNS.
Test [7] deals with SF-295 CNS.
The subject of test [8] is SF-539 CNS.
Test [9] has as its system UACC-257 melanoma.
The subject of test [10] is M14 melanoma.
The test system of test [11] is HCT-15 colon.
Test [12] concerns SNB-75 CNS.
Test [13] concerns SNB-19 CNS.
In test [14] the test system is U251 CNS.
Test [15] relates to SK-MEL-5 melanoma.
Test [16] has as its system UACC-62 melanoma.
Test [17] deals with LOX IMVI melanoma.
The subject of test [18] is SK-MEL-28 melanoma.
The subject of test [19] is HT29 colon.
For test [20], the system named is PC-3 prostate.

The structures appear in SMILES notation. About 83,000 compounds went through this panel and 20% of them were active in at least one assay; those are over-represented in the sample as a whole.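 Single-dose data. Exposure time 48 hours. Values below 10 considered active.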 Unmarked numbers belong to inactive results. The source made the active and inactive calls.

On to `COc1ccc(CCNc2nc3c(c(=O)n(Cc4ccc(Br)cc4)c(=O)n3C)n2C)cc1OC`, for which the growth is 107% in test [1]; 69.8% in test [2]; 87.2% in test [3]; 81.9% in test [4]; 120% in [5]; 92.6% in test [6]. The growth in [7] was 89.1%; in test [8], 88.5%; in test [9] it was 92.4%; in test [10], 101%; in test [11] it was 102%; in [12] it was 84.5%. Besides, the growth in [13] is 94.5%; in test [14], 92%; in test [15], 68%; in test [16], 74.8%; in [17], 94.5%; in test [18], 99%.
On to `CN(C)CCCNc1c2ccccc2nc2ccccc12`, for which the growth in [1] is 101%; in [2], 96.8%; in test [3] it was 100%; in [4], 85.2%; in test [5] it was 56.4%; in test [6], 92.9%. Moreover, the growth in test [8] is 89.6%; in test [9], 104%; in [10], 98%; in [11] it was 94.1%; in [19], 82.8%; in [12], 66.9%. Besides, the growth is 90.5% in test [13]; 77.1% in [14]; 93.2% in test [15]; 105% in test [16]; 96.3% in test [17]; 103% in [18].
Take `COc1cc2nc(N3CCCC3)nc(NCC3CCCCC3)c2cc1OC`: the growth is 36.2% in test [1]; -9.67% (active) in [2]; -87.8% (active) in [3]; -39.9% (active) in [4]; -84% (active) in test [5]; 74.4% in test [6]. The growth is -70.9% (active) in [7]; -84.2% (active) in test [8]; -82.8% (active) in test [9]; -79.3% (active) in test [10]; -70.9% (active) in [11]; 93.4% in test [12]. In addition, the growth was 82.9% in [13]; 25.1% in [20]; -97.7% (active) in [15]; 87% in test [16]; -92.8% (active) in test [17]; -86.4% (active) in [18].
Turning to `c1ccc(-c2cc3n4c(-c5ccccc5)nn(-c5ccccc5)c4cnc-3n2)cc1`, the growth in test [1] is 38.6%; in test [2], 104%; in test [3], 60.1%; in test [4] it was 36.2%; in test [5] it was -16.1% (active); in [6] it was 46.1%. In addition, the growth in test [7] was 30.7%; in test [8], 48%; in test [9], 22.1%; in [10], 71.4%; in test [11] it was 86.2%; in test [12], -8.19% (active). Further, the growth in test [13] is 75.9%; in test [14], 26.4%; in test [15], 70.5%; in test [16], 45.7%; in test [17], 57.1%; in test [18], 63.3%.
Take `CC(=O)O[C@H]1CC[C@]2(C)[C@H]3CC=C4[C@@H]5CC(C)(C)CC[C@]5(C(=O)NCCNCCNCCN)CC[C@@]4(C)[C@]3(C)CC[C@H]2C1(C)C`: the growth in test [1] is 17%; in [2], -11.3% (active); in test [3], 73.5%; in test [4], -42.9% (active); in test [5], 65.4%; in [6], 87.1%. The growth in test [7] is 102%; in [8], 86.2%; in [9], 93.1%; in test [10], 23.8%; in test [11], -74.8% (active); in test [12] it was 71%. The growth in [13] is 92.6%; in test [20] it was 38.9%; in [15] it was 90.7%; in test [16], 93.9%; in [17], -98.9% (active); in test [18], 93.1%.
On to `COc1ccc(C(=O)c2sc3nc4c(c(-c5cccnc5)c3c2N)CCCC4)cc1OC`, for which the growth is 91.4% in [1]; 15.2% in test [2]; 83.5% in test [3]; 38.3% in test [4]; 51% in test [5]; 64.9% in [6]. Moreover, the growth in test [7] is 93.2%; in test [8], 73.4%; in [9] it was 98.3%; in test [10], 118%; in test [11] it was 72.8%; in test [12], 56.4%. For the same compound, the growth was 71% in test [13]; 59.6% in test [15]; 87.6% in test [16]; 70.2% in [17]; 77.9% in test [18].
In the case of `COc1cc(-c2ccc3c(c2)NC(=O)/C3=C\c2ccc[nH]2)ccc1O`, the growth in test [1] was 17.8%; in [2], 5.55% (active); in [3], 66.4%; in test [4] it was 66.4%; in [5], 17.8%; in [6], 31.1%. Besides, the growth is -19.6% (active) in test [7]; 0.982% (active) in test [8]; 39.3% in [9]; 34.1% in test [10]; 14.1% in [11]; 47.2% in test [12]. The growth in [13] is 34.8%; in test [14], 15.4%; in [15], -27.5% (active); in test [16], 32.2%; in test [17], -8.36% (active); in test [18] it was 37.5%.
Turning to `Cn1cc(-c2nonc2-c2c[nH]c3ccc(F)cc23)c2cccnc21`, the growth was 96% in [1]; 58% in test [2]; 93.4% in test [3]; 78.4% in test [4]; 72.8% in [5]; 78.3% in test [6]. Besides, the growth was 78.9% in test [7]; 88.7% in [8]; 89.9% in [9]; 90.3% in test [10]; 62.3% in [11]; 56.3% in [12]. Also, the growth in test [13] was 90.2%; in [14], 84.4%; in test [15], 78.2%; in test [16], 64.4%; in test [17], 85.3%; in [18], 98.4%.
On to `Cn1ccnc1C(=O)/C=C/c1ccccc1`, for which the growth is -54.5% (active) in test [1]; 8.07% (active) in test [2]; 62.9% in test [3]; 34.7% in test [4]; 12.9% in test [5]; 23.3% in test [6]. The growth in [7] is 20.5%; in [8], -38% (active); in test [9], 51.8%; in test [10], -1.9% (active); in test [11] it was 20.4%; in test [12], 12.9%. Moreover, the growth in test [13] was 42.2%; in test [14], 25%; in test [15], 15%; in [16], 43.1%; in test [17], 18.3%; in test [18], 30.1%.
`COc1cccc(C2=NN3C(C2)c2cc(Br)cc(OC)c2OC32CCN(Cc3ccccc3)CC2)c1` (configuration not stated): the growth in [1] is 105%; in test [2], 105%; in test [3], 99.7%; in test [4], 109%; in test [5], 115%; in test [6] it was 94.5%. The growth in test [7] is 101%; in test [8], 105%; in [9] it was 104%; in test [10], 107%; in [11] it was 101%; in [12], 89.5%. Also, the growth was 101% in [13]; 99.5% in test [15]; 98.7% in test [16]; 94.2% in test [17]; 107% in [18].
Consider `O=C1NC(=Nc2ccc(O)cc2)S/C1=C\c1cccc(Cl)c1`, for which the growth is 84.5% in test [1]; 21.9% in [2]; 88.7% in test [3]; 96.2% in test [4]; 75.1% in test [5]; 74.1% in [6]. Further, the growth in test [7] is 69.1%; in [8], 68.6%; in test [9], 95.9%; in [10], 56.7%; in [11] it was 30.1%; in test [12], 70.9%. Besides, the growth in [13] is 73.5%; in test [14], 59.3%; in test [15], 70.6%; in test [16] it was 80.9%; in [17] it was 53.4%; in [18], 94.7%.
As to `CC(C)CC1C(=O)N2CCC[C@H]2C2(O)O[C@](NC(=O)C3C=C4c5cccc6[nH]c(Br)c(c56)C[C@H]4N(C)C3)(C(C)C)C(=O)N12` (some centres not stated), the growth was 83.6% in test [1]; 34.5% in test [2]; 74.7% in test [3]; 46.3% in [4]; 36.8% in test [5]; 55.8% in test [6]. The growth in [8] is 73.6%; in test [9] it was 51%; in test [10], 66.3%; in test [11], 43.1%; in [19], 53.2%; in test [12], 35.5%. For the same compound, the growth in [13] is 69.9%; in test [14] it was 53.4%; in [20] it was 20.4%; in test [16] it was 56.4%; in test [17], 62.5%; in test [18], 91.3%.
Take `O=C1NC(=S)N[C@H]1CC(=O)n1cnc2ccccc21`: the growth is 109% in test [1]; 114% in test [2]; 98.2% in [3]; 101% in test [4]; 99.7% in [5]; 100% in [6]. The growth in test [7] is 100%; in [8], 99%; in [9] it was 116%; in [10], 96.8%; in test [11] it was 99.1%; in test [12], 69.7%. The growth in test [20] is 101%; in test [15], 99.1%; in test [16], 93.4%; in test [17], 88.5%; in test [18], 111%.
With `Cn1cccc1-c1nc2c3c(ccc2[nH]1)C(=O)c1ccccc1C3=O`, the growth in test [1] is 101%; in [2] it was 73.8%; in [3], 90.5%; in test [4] it was 88.6%; in test [5], 93%; in test [6], 97.8%. Besides, the growth in test [7] was 97.9%; in test [8], 90.7%; in [9] it was 94.3%; in [10], 99.7%; in [11] it was 82.1%; in test [12] it was 137%. Further, the growth in test [13] was 105%; in test [14], 87.5%; in test [15], 90.4%; in test [16] it was 80.5%; in [17], 88.9%; in test [18], 117%.
For `O=C1C=C(O)C(=O)C(CC2=C(O)C(=O)C=C(O)C2=O)=C1O`, the growth is 110% in [1]; 106% in [2]; 108% in test [3]; 95.8% in test [4]; 110% in [5]; 100% in test [6]. Further, the growth was 88.5% in test [8]; 105% in test [9]; 104% in [10]; 105% in test [11]; 107% in test [19]; 83.5% in [12]. For the same compound, the growth in test [13] is 112%; in [14], 102%; in test [20], 95.2%; in test [16], 103%; in [17], 89.9%; in test [18], 110%.
As to `Nc1ccn(-c2ccc(Br)cc2)c(=O)n1`, the growth was 101% in test [1]; 76.2% in test [2]; 124% in test [3]; 104% in [4]; 137% in test [5]; 109% in test [6]. The growth in test [7] was 79.3%; in test [8] it was 94.1%; in test [9] it was 127%; in [10], 104%; in test [11], 119%; in [12], 76.7%. The growth in test [13] was 140%; in test [14] it was 104%; in test [15], 119%; in [16], 106%; in [17] it was 105%; in test [18], 137%.
Regarding `NNCCc1ccc(NC(=O)CCCc2ccc(/C=C/C(=O)NO)cc2)cc1`, the growth in [1] was 72.6%; in [2], 7.74% (active); in test [3], 39.4%; in test [4] it was 42.3%; in test [5], 63.6%; in test [6], 45.3%. Besides, the growth in test [7] was 77.7%; in test [8], 53.3%; in [9], 51.7%; in test [10], 61.1%; in [11], 80.1%; in [12], 53%. In addition, the growth in test [14] was 22.1%; in test [20] it was 53.9%; in [16], 43%; in test [17], 44%; in test [18] it was 73.2%.
